About 410 targets per protein were measured; listed, in parts, are those with the strongest signals and a random draw of the rest.
Experiments:
Assay in all cases: glycan array binding signal (z-score within array); higher = stronger binding
Settings in all cases: glycan notation: IUPAC condensed, linker removed
[1] = molecular target: Fuc(a1-2)Gal(b1-3)GalNAc(a1-3)[Fuc(a1-2)]Gal(b1-4)Glc
How it was run: (§1)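 From the Consortium for Functional Glycomics database, 3228 arrays were curated, keeping only those whose protein sequence was available. Binding is given as a within-array Z-score averaged across arrays sharing a protein sequence and across linkers. Negative Z-scores can be read as non-binding.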

[2] = molecular target: Fuc(a1-2)Gal(b1-3)GalNAc(b1-3)Gal
How it was run: as §1

[3] = molecular target: Fuc(a1-2)Gal(b1-4)[Fuc(a1-3)]GlcNAc(b1-3)GalNAc
How it was run: as §1

[4] = molecular target: Fuc(a1-2)[Gal(a1-3)]Gal(b1-3)GlcNAc
How it was run: as §1

[5] = molecular target: Fuc(a1-2)[Gal(a1-3)]Gal(b1-4)GlcNAc(b1-2)Man
How it was run: as §1

[6] = molecular target: Fuc(a1-2)[GalNAc(a1-3)]Gal(b1-3)GlcNAc(b1-6)GalNAc
How it was run: as §1

[7] = molecular target: Fuc(a1-3)[Gal(b1-4)]GlcNAc
How it was run: as §1

[8] = molecular target: Fuc(a1-3)[GalNAc(b1-4)]GlcNAc
How it was run: as §1

[9] = molecular target: Gal(b1-3)GlcNAc(b1-3)Gal(b1-4)GlcNAc(b1-2)Man(a1-3)[Gal(b1-3)GlcNAc(b1-3)Gal(b1-4)GlcNAc(b1-2)Man(a1-6)]Man(b1-4)GlcNAc(b1-4)GlcNAc
How it was run: as §1

[10] = molecular target: Gal(b1-4)GlcNAc
How it was run: as §1

[11] = molecular target: Gal(b1-4)GlcNAc(b1-2)Man(a1-3)[Gal(b1-4)GlcNAc(b1-2)Man(a1-6)]Man(b1-4)GlcNAc(b1-4)[Fuc(a1-6)]GlcNAc
How it was run: as §1

[12] = molecular target: Gal(b1-4)GlcNAc(b1-2)[Gal(b1-4)GlcNAc(b1-6)]Man(a1-6)[Gal(b1-4)GlcNAc(b1-2)Man(a1-3)]Man(b1-4)GlcNAc(b1-4)[Fuc(a1-6)]GlcNAc
How it was run: as §1

[13] = molecular target: Gal(b1-4)GlcNAc(b1-3)Gal(b1-4)GlcNAc(b1-2)[Gal(b1-4)GlcNAc(b1-3)Gal(b1-4)GlcNAc(b1-6)]Man(a1-6)[Gal(b1-4)GlcNAc(b1-3)Gal(b1-4)GlcNAc(b1-2)Man(a1-3)]Man(b1-4)GlcNAc(b1-4)GlcNAc
How it was run: as §1

[14] = molecular target: Gal(b1-4)GlcNAc(b1-3)Gal(b1-4)GlcNAc(b1-3)Gal(b1-4)GlcNAc(b1-3)Gal(b1-4)GlcNAc(b1-3)Gal(b1-4)GlcNAc(b1-2)Man(a1-3)[Gal(b1-4)GlcNAc(b1-3)Gal(b1-4)GlcNAc(b1-3)Gal(b1-4)GlcNAc(b1-3)Gal(b1-4)GlcNAc(b1-3)Gal(b1-4)GlcNAc(b1-2)Man(a1-6)]Man(b1-4)GlcNAc(b1-4)GlcNAc
How it was run: as §1

[15] = molecular target: Gal(b1-4)GlcNAc(b1-3)Gal(b1-4)GlcNAc(b1-3)Gal(b1-4)GlcNAc(b1-3)Gal(b1-4)GlcNAc(b1-3)Gal(b1-4)GlcNAc(b1-2)[Gal(b1-4)GlcNAc(b1-3)Gal(b1-4)GlcNAc(b1-3)Gal(b1-4)GlcNAc(b1-3)Gal(b1-4)GlcNAc(b1-3)Gal(b1-4)GlcNAc(b1-6)]Man(a1-6)[Gal(b1-4)GlcNAc(b1-3)Gal(b1-4)GlcNAc(b1-3)Gal(b1-4)GlcNAc(b1-3)Gal(b1-4)GlcNAc(b1-3)Gal(b1-4)GlcNAc(b1-2)Man(a1-3)]Man(b1-4)GlcNAc(b1-4)[Fuc(a1-6)]GlcNAc
How it was run: as §1

[16] = molecular target: Gal3S(b1-3)[Fuc(a1-4)]GlcNAc
How it was run: as §1

[17] = molecular target: Gal6S(b1-4)Glc6S
How it was run: as §1

[18] = molecular target: GalNAc(b1-3)Gal(a1-4)Gal(b1-4)GlcNAc
How it was run: as §1

[19] = molecular target: Glc(a1-4)Glc(a1-4)Glc(a1-4)Glc
How it was run: as §1

[20] = molecular target: GlcNAc(a1-4)Gal(b1-4)GlcNAc
How it was run: as §1

[21] = molecular target: GlcNAc(b1-2)[GlcNAc(b1-6)]Man(a1-6)[GlcNAc(b1-2)Man(a1-3)]Man(b1-4)GlcNAc(b1-4)[Fuc(a1-6)]GlcNAc
How it was run: as §1

[22] = molecular target: GlcNAc(b1-3)Gal(b1-4)GlcNAc(b1-3)Gal(b1-4)GlcNAc(b1-2)Man(a1-3)[GlcNAc(b1-3)Gal(b1-4)GlcNAc(b1-3)Gal(b1-4)GlcNAc(b1-2)Man(a1-6)]Man(b1-4)GlcNAc(b1-4)GlcNAc
How it was run: as §1

[23] = molecular target: GlcNAc(b1-3)Gal(b1-4)GlcNAc(b1-3)Gal(b1-4)GlcNAc(b1-2)Man(a1-3)[GlcNAc(b1-3)Gal(b1-4)GlcNAc(b1-3)Gal(b1-4)GlcNAc(b1-2)Man(a1-6)]Man(b1-4)GlcNAc(b1-4)[Fuc(a1-6)]GlcNAc
How it was run: as §1

[24] = molecular target: GlcNAc(b1-3)Gal(b1-4)GlcNAc(b1-3)Gal(b1-4)GlcNAc(b1-3)Gal(b1-4)GlcNAc(b1-2)Man(a1-3)[GlcNAc(b1-3)Gal(b1-4)GlcNAc(b1-3)Gal(b1-4)GlcNAc(b1-3)Gal(b1-4)GlcNAc(b1-2)Man(a1-6)]Man(b1-4)GlcNAc(b1-4)[Fuc(a1-6)]GlcNAc
How it was run: as §1

[25] = molecular target: GlcNAc(b1-4)GlcNAc(b1-4)GlcNAc(b1-4)GlcNAc(b1-4)GlcNAc(b1-4)GlcNAc
How it was run: as §1

[26] = molecular target: GlcNAc(b1-6)GalNAc
How it was run: as §1

[27] = molecular target: Man(a1-2)Man(a1-6)[Man(a1-3)]Man(a1-6)[Man(a1-2)Man(a1-2)Man(a1-3)]Man(b1-4)GlcNAc(b1-4)GlcNAc
How it was run: as §1

[28] = molecular target: Neu5Ac(a2-3)Gal(b1-3)GalNAc(b1-4)[Neu5Ac(a2-8)Neu5Ac(a2-3)]Gal(b1-4)Glc
How it was run: as §1

[29] = molecular target: Neu5Ac(a2-3)Gal(b1-3)GlcNAc
How it was run: as §1

[30] = molecular target: Neu5Ac(a2-3)Gal(b1-3)[GlcNAc(b1-6)]GalNAc
How it was run: as §1

[31] = molecular target: Neu5Ac(a2-3)Gal(b1-3)[Neu5Ac(a2-6)]GlcNAc(b1-3)[Fuc(a1-3)[Gal(b1-4)]GlcNAc(b1-6)]Gal(b1-4)Glc
How it was run: as §1

[32] = molecular target: Neu5Ac(a2-3)Gal(b1-3)]Neu5Ac(a2-3)Gal(b1-4)]GlcNAc
How it was run: as §1

[33] = molecular target: Neu5Ac(a2-3)Gal(b1-4)GlcNAc(b1-3)Gal(b1-4)GlcNAc(b1-3)Gal(b1-4)GlcNAc
How it was run: as §1

[34] = molecular target: Neu5Ac(a2-3)Gal(b1-4)[Fuc(a1-3)]GlcNAc(b1-3)GalNAc
How it was run: as §1

[35] = molecular target: Neu5Ac(a2-3)[Neu5Ac(a2-6)]GalNAc
How it was run: as §1

[36] = molecular target: Neu5Ac(a2-6)Gal(b1-4)GlcNAc(b1-2)[Neu5Ac(a2-6)Gal(b1-4)GlcNAc(b1-4)]Man(a1-3)[GlcNAc(b1-4)][Neu5Ac(a2-6)Gal(b1-4)GlcNAc(b1-2)[Neu5Ac(a2-6)Gal(b1-4)GlcNAc(b1-6)]Man(a1-6)]Man(b1-4)GlcNAc(b1-4)GlcNAc
How it was run: as §1

[37] = molecular target: Neu5Ac(a2-6)Gal(b1-4)GlcNAc(b1-2)[Neu5Ac(a2-6)Gal(b1-4)GlcNAc(b1-4)]Man(a1-3)[GlcNAc(b1-4)][Neu5Ac(a2-6)Gal(b1-4)GlcNAc(b1-4)Man(a1-6)]Man(b1-4)GlcNAc(b1-4)GlcNAc
How it was run: as §1

[38] = molecular target: Neu5Ac(a2-6)Gal(b1-4)GlcNAc(b1-3)Gal(b1-4)GlcNAc(b1-3)GalNAc
How it was run: as §1

[39] = molecular target: Neu5Ac(a2-6)Gal(b1-4)GlcNAc(b1-3)Gal(b1-4)[Fuc(a1-3)]GlcNAc(b1-3)Gal(b1-4)[Fuc(a1-3)]GlcNAc
How it was run: as §1

[40] = molecular target: Neu5Ac(a2-6)GalNAc(b1-4)GlcNAc6S
How it was run: as §1

[41] = molecular target: Neu5Ac(a2-8)Neu5Ac(a2-3)[Gal(b1-3)GalNAc(b1-4)]Gal(b1-4)Glc
How it was run: as §1

[42] = molecular target: Neu5Gc(a2-3)Gal(b1-4)GlcNAc
How it was run: as §1

[43] = molecular target: Neu5Gc(a2-3)Gal(b1-4)GlcNAc(b1-3)Gal(b1-4)GlcNAc(b1-2)Man(a1-3)[Neu5Gc(a2-3)Gal(b1-4)GlcNAc(b1-3)Gal(b1-4)GlcNAc(b1-2)Man(a1-6)]Man(b1-4)GlcNAc(b1-4)GlcNAc
How it was run: as §1

[44] = molecular target: Neu5Gc(a2-6)GalNAc
How it was run: as §1

[45] = molecular target: Neu5Gc(a2-8)Neu5Gc(a2-3)Gal(b1-4)GlcNAc(b1-3)Gal(b1-4)GlcNAc
How it was run: as §1

For CTAEGIKKFEGDGYELFKDNFPAGEKFDNDDTNDQFYTVIF [MUB40 (Lactobacillus reuteri)], the “glycan array binding signal (z-score)” value [1] was -0.41, the “glycan array binding signal (z-score)” value [2] was -0.251 and the “glycan array binding signal (z-score)” value [3] was 3.56. The “glycan array binding signal (z-score)” value [4] was -0.002, the “glycan array binding signal (z-score)” value [5] was 2.44 and the “glycan array binding signal (z-score)” value [6] was -0.425. The “glycan array binding signal (z-score)” value [7] was 0.464, the “glycan array binding signal (z-score)” value [8] was -0.365 and the “glycan array binding signal (z-score)” value [9] was 4.29. The “glycan array binding signal (z-score)” value [10] was -0.134, the “glycan array binding signal (z-score)” value [11] was -0.425 and the “glycan array binding signal (z-score)” value [12] was 0.328. For the same binder, the “glycan array binding signal (z-score)” value [13] was -0.339, the “glycan array binding signal (z-score)” value [14] was 3.44 and the “glycan array binding signal (z-score)” value [15] was 2.67. For the same binder, the “glycan array binding signal (z-score)” value [16] was 0.295, the “glycan array binding signal (z-score)” value [17] was -0.817 and the “glycan array binding signal (z-score)” value [18] was -0.189. The “glycan array binding signal (z-score)” value [19] was -0.331, the “glycan array binding signal (z-score)” value [20] was -0.247 and the “glycan array binding signal (z-score)” value [21] was 0.341. The “glycan array binding signal (z-score)” value [22] was 1.03, the “glycan array binding signal (z-score)” value [23] was 2.39 and the “glycan array binding signal (z-score)” value [24] was 4.26. The “glycan array binding signal (z-score)” value [25] was -0.138, the “glycan array binding signal (z-score)” value [26] was -0.355 and the “glycan array binding signal (z-score)” value [27] was -0.33. The “glycan array binding signal (z-score)” value [28] was 1.18, the “glycan array binding signal (z-score)” value [29] was -0.358 and the “glycan array binding signal (z-score)” value [30] was 1.11. The “glycan array binding signal (z-score)” value [31] was -0.114, the “glycan array binding signal (z-score)” value [32] was -0.307 and the “glycan array binding signal (z-score)” value [33] was 1.72. The “glycan array binding signal (z-score)” value [34] was 0.351, the “glycan array binding signal (z-score)” value [35] was 1.33 and the “glycan array binding signal (z-score)” value [36] was 0.5. For the same binder, the “glycan array binding signal (z-score)” value [37] was -0.219, the “glycan array binding signal (z-score)” value [38] was 3.03 and the “glycan array binding signal (z-score)” value [39] was 1.24. The “glycan array binding signal (z-score)” value [40] was 2.71, the “glycan array binding signal (z-score)” value [41] was -0.27 and the “glycan array binding signal (z-score)” value [42] was 2.42. For the same binder, the “glycan array binding signal (z-score)” value [43] was 2.75, the “glycan array binding signal (z-score)” value [44] was 0.011 and the “glycan array binding signal (z-score)” value [45] was 2.42.

Source: the supplement of paper PMC8728848
